Results as given in PubChem BioAssay (EPA / NIEHS).
Inconclusive results are not listed. Active and inactive are the calls of the source. Rule for the calls, unless noted: active = hit-call score of the fitted dose curve at least 0.9, where 1 is the maximum; inconclusive = response in the unintended direction; inactive = score below 0.9.

Legend:
[1] = ATG_TCF_b_cat_CIS: Attagene CIS-FACTORIAL HepG2 Assay for human T-Cell-Factor with beta-catenin (TCF/b-cat) (AID 2282965; active = hit-call score of the fitted dose curve at least 0.9, where 1 is the maximum; inactive = score below 0.9); details: HepG2 TCF/beta-catenin cis-reporter transcription, actives raise or lower the signal
In short: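 In this cis-format system, transfected HepG2 cells report endogenous transcription factor activity. Readout after 24 h exposure is reporter transcript abundance from RT-PCR and capillary electrophoresis, analysed for gain or loss of signal versus DMSO.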

[2] = ATG_TAL_CIS: Attagene CIS-FACTORIAL HepG2 Assay for human TAL Basal Promoter (AID 2282966; active = hit-call score of the fitted dose curve at least 0.9, where 1 is the maximum; inactive = score below 0.9;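 note: background control endpoint measuring basal TAL promoter reporter mRNA not a specific factor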); details: HepG2 Attagene cis-factorial TAL promoter reporter; actives raise or lower the signal
In short: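 In this cell-based multiplex, HepG2 liver cells bearing cis-promoter reporter constructs are dosed for 24 hours. Total RNA is reverse-transcribed and amplified, labelled fragments are sized by capillary electrophoresis, and signal changes are fitted bidirectionally versus DMSO.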

[3] = ATG_TGFb_CIS: Attagene CIS-FACTORIAL HepG2 Assay for human Transforming Growth Factor (TGF) (AID 2282967; active = hit-call score of the fitted dose curve at least 0.9, where 1 is the maximum; inactive = score below 0.9); details: HepG2 Attagene CIS TGFb reporter, mRNA transcription; actives raise or lower the signal
In short: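 HepG2 cells transiently transfected with cis-promoter-driven multiple reporter units measure endogenous TF activity; reporter mRNA quantified at 24 h by RT-PCR, FAM labeling, HpaI digestion and capillary electrophoresis. Bidirectional fit vs DMSO.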

[4] = ATG_VDRE_CIS: Attagene CIS-FACTORIAL HepG2 Assay for human Vitamin D Receptor Element (VDRE) (AID 2282968; active = hit-call score of the fitted dose curve at least 0.9, where 1 is the maximum; inactive = score below 0.9); details: HepG2 VDRE cis-reporter transcription, actives raise or lower the signal
In short: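 HepG2 cells transiently transfected with cis-element reporter units, dosed 24 h; reporter mRNA measured by RT-PCR, 6-FAM labeling, HpaI digestion and capillary electrophoresis. Activity fitted bidirectionally against DMSO baseline.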

[5] = biological target: Nuclear receptor subfamily 1 group I member 3 (Homo sapiens) (UniProt Q14994); test: ATG_CAR_TRANS: Attagene TRANS-FACTORIAL HepG2 Assay for human Constitutive Androstane Receptor (CAR) (AID 2282969); details: HepG2 Attagene TRANS-FACTORIAL CAR reporter;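 note: activators raise reporter mRNA above DMSO so AC50 marks induction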
In short: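 HepG2 cells transiently transfected with multiplexed GAL4-UAS reporter units expressing chimeric NR-Gal4 proteins; compound exposure 24 h. Reporter mRNA measured by RT-PCR, 6-FAM labelling, HpaI digestion and capillary electrophoresis; gain-of-signal fitted against DMSO baseline.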

[6] = biological target: Steroid hormone receptor ERR1 (Homo sapiens) (UniProt P11474); test: ATG_ERRa_TRANS: Attagene TRANS-FACTORIAL HepG2 Assay for human Estrogen-Related Receptor alpha (ERRa) (AID 2282971); details: HepG2 Attagene TRANS reporter, ERRa transactivation
In short: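 Transfected HepG2, 24 h dosing, ERRa-Gal4 chimera driving GAL4-UAS reporter. Readout: reporter mRNA via RT-PCR plus capillary electrophoresis (fluorescence). Positive direction vs DMSO control.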

[7] = biological target: X-box-binding protein 1 (Homo sapiens) (UniProt P17861); test: ATG_Xbp1_CIS: Attagene CIS-FACTORIAL HepG2 Assay for human X-box Binding Protein 1 (XBP1) (AID 2282972; active = hit-call score of the fitted dose curve at least 0.9, where 1 is the maximum; inactive = score below 0.9); details: HepG2 XBP1 cis-element reporter, Attagene multiplex; actives raise or lower the signal
In short: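 HepG2 cells transiently transfected with cis-regulated multiple reporter transcription units; endogenous transcription factor activity measured 24 hours after chemical dosing. Reporter mRNA quantified by RT-PCR, 6-FAM primer extension, HpaI digestion and capillary electrophoresis; bidirectional fitting versus DMSO.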

[8] = biological target: Androgen receptor (Homo sapiens) (UniProt P10275); test: ATG_AR_TRANS: Attagene TRANS-FACTORIAL HepG2 Assay for human Androgen Receptor (AR) (AID 2282973); details: HepG2 Attagene TRANS-FACTORIAL AR reporter transcription
In short: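 Readout is reporter transcript abundance, quantified by fluorescent RT-PCR products separated on capillary electrophoresis. Human HepG2 liver cells carried transiently transfected NR-Gal4 chimera plus GAL4-UAS reporter constructs and were dosed for 24 h; activity scored upward versus DMSO.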

[9] = ATG_M_19_TRANS: Attagene TRANS-FACTORIAL HepG2 Assay for M19 Transcription Factor (Internal Marker) (AID 2282974); details: HepG2 Attagene TRANS-FACTORIAL M19 internal marker reporter
In short: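 Transfected HepG2 (GAL4-UAS MRTUs), 24 h compound, TriZol RNA, DNase-treated RT, reporter PCR, FAM label, HpaI digest, CE fluorescence; gain vs DMSO.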

[10] = ATG_GAL4_TRANS: Attagene TRANS-FACTORIAL HepG2 Assay for GAL4 (Internal Marker) (AID 2282976); details: HepG2 Attagene TRANS GAL4 internal marker reporter
In short: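 RT-PCR/capillary electrophoresis readout of reporter mRNA. HepG2, transient MRTU transfection (GAL4-UAS reporters), 24 h compound exposure. Background-control endpoint, positive direction vs DMSO baseline.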

[11] = biological target: Estrogen-related receptor gamma (Homo sapiens) (UniProt P62508); test: ATG_ERRg_TRANS: Attagene TRANS-FACTORIAL HepG2 Assay for human Estrogen-Related Receptor gamma (ERRg) (AID 2282977); details: HepG2 Attagene TRANS reporter, ERRg transactivation;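 note: hits increase reporter signal over DMSO so potencies reflect activators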
In short: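 Transient HepG2 transfectants, 24 h compound exposure, GAL4-UAS reporter mRNA by RT-PCR/6-FAM labelling/capillary electrophoresis; positive direction vs DMSO.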

[12] = biological target: Glucocorticoid receptor (Homo sapiens) (UniProt P04150); test: ATG_GR_TRANS: Attagene TRANS-FACTORIAL HepG2 Assay for human Glucocorticoid Receptor (GR) (AID 2282978); details: HepG2 Attagene TRANS GR reporter, mRNA transcription;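 note: activators score as hits since higher reporter transcript over DMSO is fitted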
In short: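 After 24 h incubation with test chemical, transfected HepG2 cells were lysed for RNA; reporter cDNA was amplified, FAM-labelled, HpaI-digested and sized on a capillary analyser. Signal gain relative to DMSO was scored.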

[13] = biological target: Bile acid receptor (Homo sapiens) (UniProt Q96RI1); test: ATG_FXR_TRANS: Attagene TRANS-FACTORIAL HepG2 Assay for Farnesoid X Receptor (FXR) (AID 2282979); details: HepG2 Attagene TRANS FXR-GAL4 reporter transcription;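 note: hits raise reporter mRNA above DMSO so AC50 marks FXR activation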
In short: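 Read-out: fluorescent reporter transcripts quantified by capillary electrophoresis after RT-PCR of total RNA. Source cells were HepG2 transiently carrying chimeric NR-GAL4 plus GAL4-UAS reporter units, dosed 24 h. Activity fitted upward relative to DMSO baseline.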

[14] = biological target: Oxysterols receptor LXR-beta (Homo sapiens) (UniProt P55055); test: ATG_LXRb_TRANS: Attagene TRANS-FACTORIAL HepG2 Assay for human Liver X Receptor beta (LXRb) (AID 2282981); details: HepG2 Attagene TRANS GAL4-LXRb reporter, mRNA
In short: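 HepG2 cells transiently transfected with multiple reporter transcription units carrying chimeric NR-Gal4 proteins acting on GAL4-UAS reporters; compound exposure 24 h. Reporter mRNA quantified by RT-PCR, 6-FAM labelling, HpaI digestion and capillary electrophoresis; gain of signal versus DMSO.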

[15] = ATG_M_06_TRANS: Attagene TRANS-FACTORIAL HepG2 Assay for M06 Transcription Factor (Internal Marker) (AID 2282983); details: HepG2 Attagene TRANS M06 internal marker reporter
In short: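 After a 24 h chemical treatment of transfected HepG2, RNA underwent DNase I treatment, reverse transcription and reporter-specific PCR; labelled, HpaI-digested products were sized by capillary electrophoresis. Signal increase relative to DMSO defined activity.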

[16] = ATG_M_32_TRANS: Attagene TRANS-FACTORIAL HepG2 Assay for M32 Transcription Factor (Internal Marker) (AID 2282984); details: HepG2 Attagene TRANS M32 internal marker reporter;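 note: transcript level of a background control reporter unit measured by RT-PCR and capillary electrophoresis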
In short: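 HepG2 cells transiently transfected with multiple GAL4-UAS reporter transcription units, dosed for 24 hours; reporter mRNA quantified by RT-PCR, 6-FAM primer extension, HpaI digestion and capillary electrophoresis. Gain-of-signal fitted versus DMSO baseline; internal background-control marker.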

[17] = biological target: Nuclear receptor subfamily 4 group A member 2 (Homo sapiens) (UniProt P43354); test: ATG_NURR1_TRANS: Attagene TRANS-FACTORIAL HepG2 Assay for human Nuclear Receptor Related Protein 1 (NURR1) (AID 2282985); details: HepG2 Attagene TRANS reporter, mRNA readout
In short: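 HepG2 cells transiently transfected with GAL4-UAS reporter units and chimeric NR-Gal4 constructs; chemical exposure 24 h. Reporter mRNA quantified by RT-PCR, fluorescent labelling and capillary electrophoresis; gain of signal fitted relative to DMSO baseline.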

[18] = biological target: Estrogen receptor (Homo sapiens) (UniProt P03372); test: ATG_ERa_TRANS: Attagene TRANS-FACTORIAL HepG2 Assay for human Estrogen Receptor alpha (ERa) (AID 2282970); details: HepG2 Attagene TRANS ERa GAL4 reporter, mRNA
In short: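 After 24 h of compound treatment, RNA from HepG2 cells bearing transfected GAL4-UAS reporter constructs is converted to cDNA, amplified and fluorescently labelled. Capillary electrophoresis resolves the ERa-linked reporter; DMSO serves as negative control.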

[19] = biological target: Hepatocyte nuclear factor 4-alpha (Homo sapiens) (UniProt P41235); test: ATG_HNF4a_TRANS: Attagene TRANS-FACTORIAL HepG2 Assay for human Hepatocyte Nuclear Factor 4 alpha (HNF4a) (AID 2282982); details: HepG2 HNF4a transactivation reporter, mRNA readout
In short: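 HepG2 cells transiently transfected with multiplexed GAL4-UAS reporter units responsive to chimeric NR-GAL4 proteins; compound exposure 24 h. Reporter mRNA quantified by RT-PCR, 6-FAM labelling, HpaI digestion and capillary electrophoresis; gain of signal versus DMSO baseline.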

[20] = biological target: Oxysterols receptor LXR-alpha (Homo sapiens) (UniProt Q13133); test: ATG_LXRa_TRANS: Attagene TRANS-FACTORIAL HepG2 Assay for human Liver X Receptor alpha (LXRa) (AID 2282980); details: HepG2 Attagene TRANS reporter, LXRa transactivation
In short: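 Read-out: reporter transcript levels by RT-PCR plus capillary electrophoresis, fluorescence intensity. Transiently transfected HepG2, exogenous NR-GAL4 chimera, GAL4-UAS reporters; 24 h compound exposure. Activity = increase over DMSO negative control.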

Measured: AC50

Glucocorticoid receptor (Homo sapiens), sequence (P04150 whole entry, looked up): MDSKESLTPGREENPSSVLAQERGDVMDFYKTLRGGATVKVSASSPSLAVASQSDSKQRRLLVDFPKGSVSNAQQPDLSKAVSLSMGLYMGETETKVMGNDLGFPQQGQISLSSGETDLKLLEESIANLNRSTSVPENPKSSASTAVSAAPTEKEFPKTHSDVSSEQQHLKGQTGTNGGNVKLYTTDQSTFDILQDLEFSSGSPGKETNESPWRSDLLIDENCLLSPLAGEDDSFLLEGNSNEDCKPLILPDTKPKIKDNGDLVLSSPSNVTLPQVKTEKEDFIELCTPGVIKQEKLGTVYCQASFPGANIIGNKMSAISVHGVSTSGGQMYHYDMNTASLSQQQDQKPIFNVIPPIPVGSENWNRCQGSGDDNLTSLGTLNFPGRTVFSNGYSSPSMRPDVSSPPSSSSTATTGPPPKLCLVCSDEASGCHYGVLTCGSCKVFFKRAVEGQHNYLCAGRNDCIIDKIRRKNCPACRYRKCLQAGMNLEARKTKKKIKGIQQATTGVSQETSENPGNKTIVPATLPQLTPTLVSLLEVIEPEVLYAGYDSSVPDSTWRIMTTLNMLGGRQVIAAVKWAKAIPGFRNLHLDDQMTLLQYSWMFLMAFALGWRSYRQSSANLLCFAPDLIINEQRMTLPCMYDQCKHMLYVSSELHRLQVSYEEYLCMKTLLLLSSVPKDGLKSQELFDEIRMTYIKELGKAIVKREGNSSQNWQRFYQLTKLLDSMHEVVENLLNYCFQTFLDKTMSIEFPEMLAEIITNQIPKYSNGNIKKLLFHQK
Oxysterols receptor LXR-beta (Homo sapiens), sequence (P55055 whole entry, looked up, the tested form may be a part): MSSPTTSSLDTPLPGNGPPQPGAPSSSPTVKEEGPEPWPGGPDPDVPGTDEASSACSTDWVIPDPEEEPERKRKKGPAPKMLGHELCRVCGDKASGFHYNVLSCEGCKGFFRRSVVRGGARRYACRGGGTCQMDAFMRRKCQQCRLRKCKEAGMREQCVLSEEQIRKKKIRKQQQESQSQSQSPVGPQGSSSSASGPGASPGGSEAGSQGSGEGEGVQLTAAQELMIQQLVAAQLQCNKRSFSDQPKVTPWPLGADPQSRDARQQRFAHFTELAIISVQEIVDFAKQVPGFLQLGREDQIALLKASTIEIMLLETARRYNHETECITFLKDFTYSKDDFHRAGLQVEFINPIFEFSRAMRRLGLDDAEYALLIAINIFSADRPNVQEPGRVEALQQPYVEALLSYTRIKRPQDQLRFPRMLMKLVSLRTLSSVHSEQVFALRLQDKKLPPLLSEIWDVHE
Androgen receptor (Homo sapiens), sequence (P10275 whole entry, looked up, the tested form may be a part): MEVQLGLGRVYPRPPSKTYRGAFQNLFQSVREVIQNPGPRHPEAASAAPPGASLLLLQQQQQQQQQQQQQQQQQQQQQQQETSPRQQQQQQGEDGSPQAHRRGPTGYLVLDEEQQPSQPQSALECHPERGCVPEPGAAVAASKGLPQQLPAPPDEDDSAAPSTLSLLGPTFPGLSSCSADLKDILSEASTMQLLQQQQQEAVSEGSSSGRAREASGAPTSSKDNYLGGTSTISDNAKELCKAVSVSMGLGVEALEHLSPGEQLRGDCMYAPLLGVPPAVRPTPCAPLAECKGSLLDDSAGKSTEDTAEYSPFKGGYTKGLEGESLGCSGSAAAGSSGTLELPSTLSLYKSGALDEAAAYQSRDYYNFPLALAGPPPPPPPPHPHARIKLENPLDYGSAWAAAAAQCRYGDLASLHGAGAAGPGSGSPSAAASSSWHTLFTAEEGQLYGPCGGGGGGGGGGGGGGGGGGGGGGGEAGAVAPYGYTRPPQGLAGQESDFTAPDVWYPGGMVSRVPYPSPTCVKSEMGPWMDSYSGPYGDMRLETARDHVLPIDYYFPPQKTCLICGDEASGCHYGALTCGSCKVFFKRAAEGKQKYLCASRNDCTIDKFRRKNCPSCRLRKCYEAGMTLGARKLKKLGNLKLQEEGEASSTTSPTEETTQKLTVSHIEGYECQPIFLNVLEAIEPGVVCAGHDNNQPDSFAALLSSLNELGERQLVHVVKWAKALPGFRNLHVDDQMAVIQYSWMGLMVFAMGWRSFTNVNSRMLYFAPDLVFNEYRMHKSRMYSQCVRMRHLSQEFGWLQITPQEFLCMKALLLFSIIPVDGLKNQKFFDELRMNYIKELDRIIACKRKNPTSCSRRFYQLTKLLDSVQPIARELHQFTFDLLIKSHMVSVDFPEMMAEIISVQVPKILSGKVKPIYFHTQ
Nuclear receptor subfamily 4 group A member 2 (Homo sapiens), sequence (P43354 whole entry, looked up, the tested form may be a part): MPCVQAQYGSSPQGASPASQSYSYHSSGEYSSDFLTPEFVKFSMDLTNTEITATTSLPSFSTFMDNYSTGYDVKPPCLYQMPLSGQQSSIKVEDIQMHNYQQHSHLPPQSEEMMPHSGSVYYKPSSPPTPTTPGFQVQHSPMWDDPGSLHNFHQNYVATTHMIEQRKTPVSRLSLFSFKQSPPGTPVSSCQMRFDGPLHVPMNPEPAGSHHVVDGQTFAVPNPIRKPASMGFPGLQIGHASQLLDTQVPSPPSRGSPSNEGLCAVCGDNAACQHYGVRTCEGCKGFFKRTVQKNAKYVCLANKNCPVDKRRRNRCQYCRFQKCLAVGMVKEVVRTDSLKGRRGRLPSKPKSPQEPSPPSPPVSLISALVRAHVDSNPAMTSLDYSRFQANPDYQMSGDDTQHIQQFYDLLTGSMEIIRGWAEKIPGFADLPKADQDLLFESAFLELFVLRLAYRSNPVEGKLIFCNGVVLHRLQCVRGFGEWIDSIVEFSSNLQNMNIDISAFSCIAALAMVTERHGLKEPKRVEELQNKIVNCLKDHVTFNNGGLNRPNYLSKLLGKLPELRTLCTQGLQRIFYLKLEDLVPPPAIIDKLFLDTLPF
Steroid hormone receptor ERR1 (Homo sapiens), sequence (P11474 whole entry, looked up, the tested form may be a part): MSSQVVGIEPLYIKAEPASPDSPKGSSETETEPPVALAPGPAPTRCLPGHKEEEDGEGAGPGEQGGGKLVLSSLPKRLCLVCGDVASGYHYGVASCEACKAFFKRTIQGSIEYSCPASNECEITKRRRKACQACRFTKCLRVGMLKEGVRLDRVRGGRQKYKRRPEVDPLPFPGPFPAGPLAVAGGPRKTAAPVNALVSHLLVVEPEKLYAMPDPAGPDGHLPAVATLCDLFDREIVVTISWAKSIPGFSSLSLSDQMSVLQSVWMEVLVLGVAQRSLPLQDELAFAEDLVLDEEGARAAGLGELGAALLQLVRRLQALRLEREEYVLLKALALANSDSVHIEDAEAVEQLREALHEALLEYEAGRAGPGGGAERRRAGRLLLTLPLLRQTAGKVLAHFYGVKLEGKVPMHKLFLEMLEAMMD
Nuclear receptor subfamily 1 group I member 3 (Homo sapiens), sequence (Q14994 whole entry, looked up, the tested form may be a part): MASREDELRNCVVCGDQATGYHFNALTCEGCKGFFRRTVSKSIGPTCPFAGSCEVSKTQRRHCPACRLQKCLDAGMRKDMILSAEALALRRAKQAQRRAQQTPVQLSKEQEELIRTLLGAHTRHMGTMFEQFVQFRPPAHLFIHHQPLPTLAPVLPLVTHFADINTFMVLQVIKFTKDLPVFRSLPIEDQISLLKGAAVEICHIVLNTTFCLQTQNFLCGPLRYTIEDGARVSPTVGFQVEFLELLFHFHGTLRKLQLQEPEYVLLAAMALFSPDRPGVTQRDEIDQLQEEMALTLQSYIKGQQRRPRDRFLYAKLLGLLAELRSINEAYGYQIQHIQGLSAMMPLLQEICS
Estrogen receptor (Homo sapiens), sequence (P03372 whole entry, looked up, the tested form may be a part): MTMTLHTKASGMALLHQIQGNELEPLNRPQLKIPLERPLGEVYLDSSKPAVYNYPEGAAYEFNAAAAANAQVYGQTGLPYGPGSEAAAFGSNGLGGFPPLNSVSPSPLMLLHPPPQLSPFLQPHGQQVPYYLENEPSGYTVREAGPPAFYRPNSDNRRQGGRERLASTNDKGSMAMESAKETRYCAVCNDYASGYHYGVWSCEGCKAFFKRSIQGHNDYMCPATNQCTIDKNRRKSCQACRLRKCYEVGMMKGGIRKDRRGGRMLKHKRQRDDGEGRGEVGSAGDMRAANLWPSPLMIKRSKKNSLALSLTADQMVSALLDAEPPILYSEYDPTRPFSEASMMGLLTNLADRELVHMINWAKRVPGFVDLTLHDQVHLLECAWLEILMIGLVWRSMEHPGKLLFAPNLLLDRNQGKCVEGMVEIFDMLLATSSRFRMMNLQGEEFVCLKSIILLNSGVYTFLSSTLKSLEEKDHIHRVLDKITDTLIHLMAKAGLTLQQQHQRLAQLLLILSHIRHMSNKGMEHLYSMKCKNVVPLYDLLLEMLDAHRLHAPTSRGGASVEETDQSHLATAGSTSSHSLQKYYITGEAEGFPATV
Estrogen-related receptor gamma (Homo sapiens), sequence (P62508 whole entry, looked up, the tested form may be a part): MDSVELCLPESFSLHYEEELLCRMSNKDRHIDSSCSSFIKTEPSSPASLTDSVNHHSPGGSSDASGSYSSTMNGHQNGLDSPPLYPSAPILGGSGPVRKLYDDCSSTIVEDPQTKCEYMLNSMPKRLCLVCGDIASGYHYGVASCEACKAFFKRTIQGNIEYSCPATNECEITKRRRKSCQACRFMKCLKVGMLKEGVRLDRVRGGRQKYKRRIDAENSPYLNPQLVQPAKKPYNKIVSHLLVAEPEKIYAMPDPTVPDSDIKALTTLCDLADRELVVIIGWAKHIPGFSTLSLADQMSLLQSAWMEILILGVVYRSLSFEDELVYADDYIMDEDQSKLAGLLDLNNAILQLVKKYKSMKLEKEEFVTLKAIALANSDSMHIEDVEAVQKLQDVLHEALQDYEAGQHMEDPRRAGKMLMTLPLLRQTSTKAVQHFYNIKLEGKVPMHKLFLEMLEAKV
X-box-binding protein 1 (Homo sapiens), sequence (P17861 whole entry, looked up): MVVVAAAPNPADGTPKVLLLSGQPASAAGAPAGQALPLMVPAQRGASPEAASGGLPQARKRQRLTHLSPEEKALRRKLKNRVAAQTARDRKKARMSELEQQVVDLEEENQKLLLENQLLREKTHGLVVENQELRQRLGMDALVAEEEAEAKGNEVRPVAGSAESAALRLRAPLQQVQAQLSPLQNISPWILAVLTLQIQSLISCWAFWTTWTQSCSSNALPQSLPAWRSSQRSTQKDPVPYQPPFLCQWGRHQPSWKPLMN

O=C(O)C(F)(OC(F)(F)C(F)(F)C(F)(F)F)C(F)(F)F (stereo not given)
not listed: [18] | [19] | [20]
inactive: all other assays above

CC(C)Nc1ccc(Nc2ccccc2)cc1
active: [4] 3.68 µM | [18] 8.77 µM
not listed: [8] | [14] | [15] | [16] | [19] | [20]
inactive: all other assays above

O=NN1CCCC1
inactive: [1] | [2] | [3] | [4] | [5] | [18] | [7] | [9] | [10] | [12] | [16]

CCCCC(CC)COP(=O)(Oc1ccccc1)Oc1ccccc1 (stereo not given)
active: [4] 0.866 µM | [18] 1.16 µM | [7] 100 µM | [17] 21.8 µM
not listed: [6] | [10] | [11] | [14] | [19] | [20]
inactive: all other assays above

Nc1ccc(Sc2ccc(N)cc2)cc1
inactive: [1] | [2] | [3] | [5] | [6] | [7] | [9] | [12] | [16] | [17]
active: [4] 62.9 µM | [18] 7.99 µM

CCOc1ccc(C(C)(C)COCc2cccc(Oc3ccccc3)c2)cc1
active: [4] 5.77 µM
not listed: [6] | [8] | [10] | [11] | [14] | [15] | [19] | [20]
inactive: all other assays above

O=S(=O)(F)C(F)(F)C(F)(F)C(F)(F)C(F)(F)C(F)(F)C(F)(F)C(F)(F)C(F)(F)F
not listed: [10] | [13] | [18] | [19] | [20]
inactive: all other assays above

CC(Cc1ccc(OCC(=O)O)cc1)NCC(O)c1csc(C(F)(F)F)n1 (stereo not given)
inactive: [1] | [2] | [3] | [4] | [5] | [7] | [9] | [10] | [11] | [17]

ClC(Cl)c1ccccc1
not listed: [8] | [13] | [14] | [15] | [17] | [18] | [19] | [20]
inactive: all other assays above

O=P(Oc1ccccc1)(Oc1ccccc1)Oc1ccccc1
active: [4] 7.17 µM | [7] 49.4 µM | [17] 47.9 µM
not listed: [6] | [8] | [11] | [14] | [19] | [20]
inactive: all other assays above

CCCCN(CC)C(=O)SCCC
inactive: [1] | [2] | [3] | [4] | [5] | [7] | [8] | [9] | [12] | [16]

N#Cc1cc([N+](=O)[O-])ccc1N
not listed: [8] | [9] | [11] | [14] | [18] | [19] | [20]
inactive: all other assays above

Clc1ccc(Oc2ccccc2)cc1
not listed: [6] | [9] | [10] | [11] | [18] | [19] | [20]
inactive: all other assays above

O=c1ssc(Cl)c1Cl
inactive: [2] | [3] | [5] | [18] | [11] | [14] | [15] | [16]
active: [1] 53 µM | [4] 52.6 µM | [7] 45.8 µM

O=C(O)C(F)(F)C(F)(F)C(=O)O
not listed: [6] | [8] | [10] | [12] | [16] | [20]
inactive: all other assays above

O=C(CBr)OCc1ccccc1
not listed: [6] | [8] | [11] | [14] | [16] | [17] | [19]
inactive: all other assays above

COP(N)(=S)OC
not listed: [11] | [13] | [14] | [15] | [17] | [18] | [19] | [20]
inactive: all other assays above

CCCCN(CCCC)SN(C)C(=O)Oc1cccc2c1OC(C)(C)C2
active: [18] 75.5 µM
not listed: [6] | [8] | [11] | [13] | [14] | [16] | [20]
inactive: all other assays above
